HCV inh: HCV inhibition; Huh7.5.1 HCVcc-Cre infection, luciferase reporter, 44 h; Potency, µM (top dose mostly 41.8 µM), usual class: inhibitors; 3.4% of 340,000 active; AID 651820
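Reporter virus HCVcc-Cre (~0.5 moi) infects cells exposed to compound; seeding density 1,000 cells/well with 4 h settling beforehand. Luminescence, 15 sec read, taken 44 h post-infection following a 15 min RT substrate incubation.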
Pf growth 96h: P. falciparum growth inhibition at 96 hours; P. falciparum luciferase reporter growth, 96 h; Potency, µM (doses to about 28.7 µM), hits mostly inhibitors; 6.9% of 320,000 active; AID 504834
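P. falciparum expressing integrated firefly luciferase grown in erythrocytes (2% hematocrit, 0.05% parasitemia final) with compounds for 96 hours at 37 C, 5% CO2. Growth inhibition read as loss of luminescence after adding luciferase detection reagent.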
AMA1-RON2 inh: inhibitors of Plasmodium falciparum AMA1-RON2 interaction; 0.2% of 360,000 active; AlphaScreen AMA1-biotinylated RON2 peptide binding; Potency, µM (highest dose often 58.2 µM), usual class: inhibitors; further: nearly all actives have a fitted effect of over 45% in size
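AMA1 (3D7) with his tag at 25 nM final met compounds first, then biotinylated RON2 peptide at 25 nM; detection used donor plus acceptor beads, 10 µg/mL apiece, read by AlphaScreen after 30 min at room temperature.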
Pf growth 48h: P. falciparum growth inhibition at 48 hours (one generation) | P. falciparum luciferase growth in erythrocytes, 48 h | Potency, µM (highest dose often 28.7 µM), usual class: inhibitors | 5.9% of 310,000 active
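Luminescence readout; reporter = integrated firefly luciferase in P. falciparum. RBC culture at 2% hematocrit, 0.1% parasitemia final, 37 C/5% CO2; decreased signal taken as growth inhibition.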
Cycloheximide cs: counter-screen for Shiga toxin inhibitors: cycloheximide protein synthesis inhibition. cell reporter, cycloheximide protein synthesis inhibition counterscreen. max response, %. 12% of 300,000 active. AID 2314; in the data active means max response mostly above about 13%, no sharp cut-off; inactive means mostly below about 14%; further: read at 38.3 µM for the half of the compounds with a filed dose
Shiga inhibitor: blocks Shiga toxin action in Vero cells; Vero cells, Shiga toxin protein synthesis inhibition reporter; 9.2% of 290,000 active; inhibition, % at 38.7 µM; AID 2315; in the data active means inhibition mostly above about 28%, no sharp cut-off; inactive means mostly below about 43%
Each line names hits and unclear results; the compound was inactive in the other large screens. Only some compounds are listed: those with a hit (about 21% of all), similar ones and a draw of the others. Unless noted, the call rests on the fitted dose curve; in most records, active means well fitted curve in the direction sought with a large enough effect; inconclusive means small, poorly fitted or top-dose-only effect, or another doubt; inactive means no such curve, though single readings can be large; an effect the other way counts as inactive or inconclusive.

Cc1ccc(Nc2nnns2)cc1C	Pf growth 96h inconclusive
CCC(=O)Nc1ccc(Oc2ccc3c(c2)C(=O)NC3=O)cc1	none (no result: Pf growth 96h)
COc1ccc(C(=O)OC(C)C(=O)NCC2CCCCC2)cc1S(=O)(=O)N1CCOCC1 (centres undefined)	Pf growth 96h inconclusive, Pf growth 48h inconclusive (no result: Cycloheximide cs, Shiga inhibitor)
O=C(CSc1nnc(Cc2cc(=O)[nH]c(=O)[nH]2)n1-c1ccc(Cl)cc1)N1CCc2ccccc21	Pf growth 96h inconclusive, Pf growth 48h 2.94µM (no result: HCV inh, AMA1-RON2 inh)
Cc1ccc(-n2cc(CN(C)Cc3ncc[nH]3)c(-c3cccc(C)c3)n2)cc1	HCV inh inconclusive, Pf growth 48h 2.6µM
Cc1cc2ncn(C3CC(=O)N(Cc4ccc(N5CCCC5=O)cc4)C3=O)c2cc1C (centres undefined)	Pf growth 96h 8.3µM
c1ccc(COc2ccc(OCCCCN3CCCC3)cc2)cc1	HCV inh inconclusive, Cycloheximide cs 19, Shiga inhibitor 82
O=C(N=Nc1c(O)[nH]c2ccc([N+](=O)[O-])cc12)c1ccccc1[N+](=O)[O-]	HCV inh inconclusive, Pf growth 96h inconclusive
CCOc1cc(CNc2ncnc3nc[nH]c23)ccc1OC	HCV inh inconclusive
O=C(/N=C1/c2ccccc2CN1c1ccccc1)Nc1ccccc1	Pf growth 96h inconclusive
OCCC1CN(Cc2ccc3cc(Cl)ccc3n2)CCN1Cc1ccsc1 (centres undefined)	HCV inh inconclusive, Pf growth 96h 5.2µM, Pf growth 48h inconclusive
CCN(CC)c1ccc(C(=C2C=CC(=[N+](CC)CC)C=C2)c2ccc(S(=O)(=O)O)cc2S(=O)(=O)[O-])cc1	AMA1-RON2 inh inconclusive (no result: Pf growth 96h, Pf growth 48h, Cycloheximide cs, Shiga inhibitor)
Cc1ccc(S(=O)(=O)N2CCCCC2)cc1C(=O)OC(C)C(=O)NCC1CCCCC1 (centres undefined)	HCV inh inconclusive, Pf growth 96h inconclusive (no result: Cycloheximide cs, Shiga inhibitor)
O=C(NCCc1c[nH]c2ccccc12)C(=O)Nc1ccccc1	Pf growth 96h inconclusive, Cycloheximide cs 29.3
COc1cc(/C(C)=N/N2CCN(c3ccccc3OC)CC2)ccc1O	Pf growth 96h inconclusive, Cycloheximide cs 22
CCN1CCN(CCCNC(=O)C2CCCN(c3nc4c(C)cc(C)cc4s3)C2)CC1 (centres undefined)	HCV inh 10µM, Pf growth 96h inconclusive, Pf growth 48h inconclusive, Cycloheximide cs 13, Shiga inhibitor 42
COc1ccc(Nc2cc(Nc3ccc(OC)cc3)ncn2)cc1	none
COCCn1c(SC(C)C(=O)NC2CCCCC2C)nc2ccccc2c1=O (centres undefined)	none (no result: Cycloheximide cs, Shiga inhibitor)
Nc1nc(SCc2ccccc2)n[nH]1	Cycloheximide cs 11
COc1ccc(OCc2cnc(Cl)s2)cc1	Cycloheximide cs 29, Shiga inhibitor 60
COCCN(C(=O)c1ccccc1)c1nc(-c2ccc(OC)cc2)cs1	Pf growth 96h inconclusive, Pf growth 48h inconclusive
CCN(CC(=O)NCc1ccc(Cl)cc1)C(=O)C1CCN(S(=O)(=O)c2ccc(OC)c(OC)c2)CC1	none (no result: Cycloheximide cs, Shiga inhibitor)
CN(C)CCNc1nc2sc3c(c2c(=O)n1-c1ccccc1)CCCCC3	none
Cc1cccc(C)c1NC(=O)CS(=O)CC(=O)NCC1OCCc2ccccc21 (centres undefined)	none
O=C(CSc1n[nH]c(-c2ccccn2)n1)Nc1ccc(F)cc1	HCV inh inconclusive, Pf growth 48h inconclusive
COc1ccc(C(=O)C2CCCN(C(=O)c3csc(C(C)=O)c3)C2)c(C)c1 (centres undefined)	none
COC(C(=O)C(O)C(C)O)C1Cc2cc3cc(OC4CC(OC5CC(O)C(O)C(C)O5)C(O)C(C)O4)c(C)c(O)c3c(O)c2C(=O)C1OC1CC(OC2CC(OC3CC(C)(O)C(O)C(C)O3)C(O)C(C)O2)C(O)C(C)O1 (centres undefined)	Pf growth 96h 1.9µM, Pf growth 48h 0.06µM (no result: HCV inh, AMA1-RON2 inh, Cycloheximide cs, Shiga inhibitor)
CCOc1ccc(/C=C/C(=O)CCC(=O)O)cc1	Cycloheximide cs 54, Shiga inhibitor 74
CCC(C)(C)NC(=O)C(c1ccc(OC)cc1)N(C(=O)CCC(=O)Nc1cc(C)on1)c1ccc2c(c1)OCO2 (centres undefined)	Pf growth 96h inconclusive, Pf growth 48h inconclusive
COc1ccc(CN2C[C@@H](CO)O[C@@H](n3cnc4c(N5CCOCC5)ncnc43)C2)cc1	none (no result: HCV inh, Pf growth 96h, Pf growth 48h, Cycloheximide cs, Shiga inhibitor)
CN(C(=O)NC(=O)C1=C(N2CCOCC2)/C(=C/c2ccccc2)CC1)S(C)(=O)=O	Cycloheximide cs 29, Shiga inhibitor 53 (no result: Pf growth 96h)
Cc1nn(CC(=O)Nc2ccc(N3CCOCC3)cc2)c(C)c1Cl	Cycloheximide cs 8.8 (no result: HCV inh)
Oc1[nH]c2ccccc2c1N=Nc1ccccc1F	HCV inh inconclusive, Pf growth 96h inconclusive, Cycloheximide cs 21, Shiga inhibitor 125
COc1ccc(C(=O)N2CCCC(CCC(=O)NCc3ccc(F)c(F)c3)C2)o1 (centres undefined)	Cycloheximide cs 26.4, Shiga inhibitor 93.7
COCc1cc(=O)n2[nH]c(-c3cccc(Br)c3)cc2n1	Cycloheximide cs 27
CCNC(=O)/C(C#N)=C/c1c(N2CCN(c3ccccc3)CC2)nc2c(C)cccn2c1=O	Pf growth 96h inconclusive, Pf growth 48h inconclusive
Brc1ccc(-c2cnc(-c3cccs3)o2)cc1	Cycloheximide cs 36.5, Shiga inhibitor 91.7
Cc1ccc(S(=O)(=O)N2CCC(=O)N([C@H](COCc3ccc(Cl)c(Cl)c3)Cc3ccccc3)CC2)cc1	none (no result: HCV inh, Pf growth 96h, Pf growth 48h, Cycloheximide cs, Shiga inhibitor)
COc1ccc(NC(=O)C(=O)NCCC2CCCCN2S(=O)(=O)c2ccccc2)cc1 (centres undefined)	HCV inh inconclusive, Pf growth 96h inconclusive (no result: Cycloheximide cs, Shiga inhibitor)
COC(=O)c1ccc(Cn2c(C)c(C(=O)Nc3cccc(Oc4ccccc4)c3)sc2=O)o1	none (no result: HCV inh, Pf growth 96h, Pf growth 48h, Cycloheximide cs, Shiga inhibitor)
CCCc1cc(=O)oc2c(C)c(OCC(=O)NC3CCN(Cc4ccccc4)CC3)ccc12	HCV inh 6.3µM, Pf growth 96h 13µM, Pf growth 48h inconclusive
COc1ccccc1NC(=O)Nc1ccc(Cl)c(S(=O)(=O)Nc2ccccc2OC)c1	HCV inh inconclusive, Pf growth 96h inconclusive
Cc1cccc(OCC(=O)N/N=C\c2cc3c(cc2[N+](=O)[O-])OCO3)c1C	HCV inh 11µM, Pf growth 96h inconclusive (no result: Pf growth 48h)
COc1ccccc1C1c2[nH]c3ccccc3c2C[C@H]2C(=O)N(C3CCN(Cc4ccccc4)CC3)CC(=O)N12 (some centres undefined)	HCV inh inconclusive, Pf growth 96h 1.5µM, Pf growth 48h 1.9µM
Cc1cccnc1Nc1nc(-c2ccccn2)cs1	HCV inh inconclusive, Pf growth 48h inconclusive, Cycloheximide cs 46.8, Shiga inhibitor 125.9 (no result: Pf growth 96h)
CCOC(=O)C1CCN(c2nc3ccccc3nc2C(C#N)C(=O)NCCc2ccccc2)CC1 (centres undefined)	Pf growth 96h 9.28µM, Cycloheximide cs 48.9 (no result: HCV inh, AMA1-RON2 inh)
CN(C)S(=O)(=O)Oc1ccsc1C(=O)Nc1ccc(Cl)cc1	HCV inh inconclusive, Pf growth 96h inconclusive
Cc1cccc(C(=O)OCc2cncs2)c1	Cycloheximide cs 33
COC(=O)c1[nH]c2ccc(C)cc2c1NC(=O)CCN1CCN(Cc2ccc3c(c2)OCO3)CC1	HCV inh 20µM, Pf growth 96h 8.3µM, Pf growth 48h inconclusive
Cc1c(C(=O)NCc2ccc3c(c2)OCO3)sc(=O)n1Cc1cccc(F)c1	none (no result: HCV inh, Pf growth 96h, Pf growth 48h, Cycloheximide cs, Shiga inhibitor)
O=C(NCc1cccs1)c1noc2c1CCCC2	Cycloheximide cs 15
O=C(Nc1cc(S(=O)(=O)Nc2ccc(Cl)cc2)ccc1N1CCCCC1)c1ccc(F)cc1Cl	HCV inh inconclusive, Pf growth 96h 6.6µM, Pf growth 48h inconclusive
C=CC[C@]12CCc3sccc3C1N(c1ccc(C(=O)OCC)cc1)C2=O (some centres undefined)	HCV inh inconclusive, Pf growth 96h inconclusive, Pf growth 48h 10.4µM (no result: Cycloheximide cs, Shiga inhibitor)
C[C@@H]1CN([C@H](C)CO)C(=O)CCCn2cc(nn2)CO[C@H]1CN(C)C(=O)C1CC1	none (no result: HCV inh, Pf growth 96h, Pf growth 48h, Cycloheximide cs, Shiga inhibitor)
O=C(CSc1nncc2ccccc12)Nc1cccc(C(=O)O)c1	Cycloheximide cs 40, Shiga inhibitor 99
COc1ccc(C(=O)N2C(=S)NC(=O)/C2=C\c2ccc(C)cc2)cc1	Cycloheximide cs 22
Cc1cc2n(n1)SC(Nc1cccc3ccccc13)N2 (centres undefined)	Cycloheximide cs 27, Shiga inhibitor 52
COc1ccc(Cn2nnc3c(=O)[nH]c(C4CCCN(C(=O)c5ccccc5)C4)nc32)cc1 (centres undefined)	HCV inh inconclusive, Pf growth 96h 12µM, Pf growth 48h inconclusive
O=C(NC1CC1)c1ccc(CS(=O)c2ccc(Br)cc2)o1 (centres undefined)	Pf growth 96h 10µM

Source: PubChem
